Data reported in ChEMBL document CHEMBL5308504, “Tm Shift (DSF) assay results for EUbOPEN Chemogenomics Library” (2023).
“And” between values parts separate entries of the source, which are not always exact repeats. Equal entries are not always repeated.

Tests used:
Conditions in all cases: Compound concentration 20.0 uM, Protein concentration 2.0 uM, Result type QC Liability
[1] = target: Tyrosine-protein kinase ABL1 (Homo sapiens) (UniProt P00519)
[2] = target: Cyclin-dependent kinase 2 (Homo sapiens) (UniProt P24941)
[3] = target: Casein kinase I isoform delta (Homo sapiens) (UniProt P48730)
Casein kinase I isoform delta (Homo sapiens), sequence (P48730 whole entry, looked up, canonical isoform): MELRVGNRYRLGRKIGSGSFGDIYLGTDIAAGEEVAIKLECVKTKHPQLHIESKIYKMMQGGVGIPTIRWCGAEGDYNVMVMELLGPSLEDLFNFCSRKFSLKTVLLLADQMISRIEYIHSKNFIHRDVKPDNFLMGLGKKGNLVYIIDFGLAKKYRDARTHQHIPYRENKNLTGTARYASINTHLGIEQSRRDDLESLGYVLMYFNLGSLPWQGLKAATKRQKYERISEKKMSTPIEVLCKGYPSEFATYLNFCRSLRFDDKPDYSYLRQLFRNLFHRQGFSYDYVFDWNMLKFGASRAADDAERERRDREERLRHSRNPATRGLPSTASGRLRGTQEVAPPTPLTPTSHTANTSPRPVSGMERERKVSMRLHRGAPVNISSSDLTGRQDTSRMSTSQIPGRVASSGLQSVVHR

[4] = target: Glycogen synthase kinase-3 beta (Homo sapiens) (UniProt P49841)
Glycogen synthase kinase-3 beta (Homo sapiens), sequence (P49841 whole entry, looked up): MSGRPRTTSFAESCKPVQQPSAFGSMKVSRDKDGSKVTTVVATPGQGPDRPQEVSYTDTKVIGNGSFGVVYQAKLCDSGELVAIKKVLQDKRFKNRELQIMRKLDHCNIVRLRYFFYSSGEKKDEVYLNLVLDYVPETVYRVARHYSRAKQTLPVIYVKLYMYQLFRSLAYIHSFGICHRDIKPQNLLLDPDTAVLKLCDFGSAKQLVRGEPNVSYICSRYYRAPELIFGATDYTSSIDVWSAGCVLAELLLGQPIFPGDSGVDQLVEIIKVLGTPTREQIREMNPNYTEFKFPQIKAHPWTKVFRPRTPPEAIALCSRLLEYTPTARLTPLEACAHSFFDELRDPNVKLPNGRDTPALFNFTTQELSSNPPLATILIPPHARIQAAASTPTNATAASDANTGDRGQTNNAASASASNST

[5] = target: Mitogen-activated protein kinase 1 (Homo sapiens) (UniProt P28482)
Mitogen-activated protein kinase 1 (Homo sapiens), sequence (P28482 whole entry): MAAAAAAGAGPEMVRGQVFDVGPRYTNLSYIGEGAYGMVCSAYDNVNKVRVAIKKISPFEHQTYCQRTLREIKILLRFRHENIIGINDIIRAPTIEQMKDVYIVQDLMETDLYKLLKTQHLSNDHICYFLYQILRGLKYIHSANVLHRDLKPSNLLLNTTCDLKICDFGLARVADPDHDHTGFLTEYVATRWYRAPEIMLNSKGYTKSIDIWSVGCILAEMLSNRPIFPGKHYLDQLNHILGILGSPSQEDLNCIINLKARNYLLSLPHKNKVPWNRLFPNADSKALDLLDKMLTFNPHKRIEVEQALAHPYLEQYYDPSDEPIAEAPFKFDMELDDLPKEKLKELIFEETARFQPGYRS

[6] = target: T1, Aurora kinase A (Homo sapiens) (UniProt O14965)
T1 sequence (whole entry): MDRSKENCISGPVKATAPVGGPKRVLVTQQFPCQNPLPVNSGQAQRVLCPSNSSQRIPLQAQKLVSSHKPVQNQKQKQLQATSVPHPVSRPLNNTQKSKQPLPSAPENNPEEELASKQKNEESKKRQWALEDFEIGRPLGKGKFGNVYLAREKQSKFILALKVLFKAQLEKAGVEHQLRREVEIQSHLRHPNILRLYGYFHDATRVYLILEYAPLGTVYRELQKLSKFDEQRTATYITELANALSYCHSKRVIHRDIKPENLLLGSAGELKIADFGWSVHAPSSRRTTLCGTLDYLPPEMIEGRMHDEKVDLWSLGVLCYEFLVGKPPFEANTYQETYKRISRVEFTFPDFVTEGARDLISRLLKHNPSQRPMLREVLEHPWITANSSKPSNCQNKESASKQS

Tyrosine-protein kinase ABL1 (Homo sapiens), sequence (P00519 whole entry): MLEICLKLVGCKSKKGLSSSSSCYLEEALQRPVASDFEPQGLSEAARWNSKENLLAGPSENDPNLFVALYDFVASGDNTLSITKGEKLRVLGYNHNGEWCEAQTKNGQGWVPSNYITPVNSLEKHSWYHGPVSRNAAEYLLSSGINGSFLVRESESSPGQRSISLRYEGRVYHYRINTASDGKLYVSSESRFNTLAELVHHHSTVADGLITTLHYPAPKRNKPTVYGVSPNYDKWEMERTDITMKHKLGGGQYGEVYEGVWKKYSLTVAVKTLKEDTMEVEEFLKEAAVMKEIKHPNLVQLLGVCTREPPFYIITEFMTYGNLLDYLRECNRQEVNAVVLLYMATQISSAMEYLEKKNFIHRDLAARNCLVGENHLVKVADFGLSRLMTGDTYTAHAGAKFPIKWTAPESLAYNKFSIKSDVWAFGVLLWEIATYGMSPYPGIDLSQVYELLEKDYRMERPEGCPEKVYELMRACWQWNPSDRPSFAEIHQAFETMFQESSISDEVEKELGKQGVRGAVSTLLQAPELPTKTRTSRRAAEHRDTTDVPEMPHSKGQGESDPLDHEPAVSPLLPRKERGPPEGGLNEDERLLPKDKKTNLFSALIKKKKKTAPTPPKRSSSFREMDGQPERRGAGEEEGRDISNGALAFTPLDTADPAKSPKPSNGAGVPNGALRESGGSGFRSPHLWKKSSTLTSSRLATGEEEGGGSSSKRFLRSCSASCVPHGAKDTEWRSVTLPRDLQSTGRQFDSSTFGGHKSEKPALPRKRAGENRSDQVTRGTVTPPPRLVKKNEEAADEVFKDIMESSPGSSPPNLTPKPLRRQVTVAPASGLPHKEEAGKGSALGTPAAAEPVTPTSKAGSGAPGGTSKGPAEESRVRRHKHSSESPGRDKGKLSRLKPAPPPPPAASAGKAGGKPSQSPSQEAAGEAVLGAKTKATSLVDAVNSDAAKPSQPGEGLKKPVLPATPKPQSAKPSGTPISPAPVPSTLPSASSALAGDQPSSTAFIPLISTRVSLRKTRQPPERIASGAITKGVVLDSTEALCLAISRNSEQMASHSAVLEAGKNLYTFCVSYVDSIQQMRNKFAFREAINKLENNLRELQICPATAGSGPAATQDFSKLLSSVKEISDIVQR

Compound | ΔTm [1] | ΔTm [2] | ΔTm [3] | ΔTm [4] | ΔTm [5] | ΔTm [6]
CN1CCN(C(=O)c2ccc3cc2OCCOCCNc2ccn4ncc-3c4n2)CC1 | 1.92 °C | 0.81 °C | 0.3 °C | 0 °C | 0.5 °C | 3.85 °C
CC(C)(O)[C@H]1CC[C@H](Nc2ccc3ncc(-c4cccc(C(F)(F)F)c4)n3n2)CC1 | 0.38 °C | 1.53 °C | 3.57 °C | 2.41 °C | 0.62 °C | 0.74 °C
CCCCCCCC/C=C\CCCCCCCC(=O)NCCO | -1.47 °C | -0.92 °C | -0.85 °C | -2.08 °C | -1.79 °C | -2.91 °C
COc1cc(OC)cc(-c2cc3cnc(N)nc3nc2NC(=O)NC(C)(C)C)c1 | 0.36 °C and 1.41 °C | 0.84 °C and 0.15 °C | 0.28 °C and -0.14 °C | -0.48 °C and 0.1 °C | 0.47 °C and 0.55 °C | -0.29 °C and 1.1 °C
COc1ccc(CC[C@@H](OC(=O)[C@@H]2CCCCN2C(=O)[C@H](c2cc(OC)c(OC)c(OC)c2)C2CCCCC2)c2cccc(OCCN3CCOCC3)c2)cc1OC | -1.71 °C | -1.5 °C | -2.54 °C | -2.19 °C | -0.05 °C | -0.45 °C
Fc1cccc(-n2cnc3c(NCc4nc5c(F)c(F)ccc5[nH]4)nc(N4CCOCC4)nc32)c1 | 1.99 °C | 0.74 °C | 3.88 °C | 1.83 °C | 0.22 °C | 0.74 °C
CN(C)C(=O)Cn1cc(-c2ccc(-c3cncc4ccccc34)cc2)cn1 | 3.4 °C | 0.46 °C | 1.89 °C | 0.72 °C | -0.64 °C | 2.96 °C
Cc1cnc(-c2cnc(NCCNc3ccc(C#N)cn3)nc2-c2ccc(Cl)cc2Cl)[nH]1 | 0.86 °C | 1.98 °C | 1.3 °C | 14.6 °C | 1.17 °C | 2.09 °C
CN1C(=O)c2ccccc2N(C)c2nc(Nc3cnn(C4CCNCC4)c3)ncc21 | 9.76 °C | 1.04 °C | 0.9 °C | 0.14 °C | 0.53 °C | 16.4 °C
CCCCC[C@@](C)(O)/C=C/[C@H]1C(=O)CC(O)C1C/C=C\CCCC(=O)O (stereo not given in full) | -0.65 °C | 0.16 °C | -0.52 °C | 0.15 °C | -0.04 °C | -0.74 °C
CN(C1CCc2c(c3ccccc3n2CC(=O)O)C1)S(=O)(=O)c1ccc(F)cc1 (stereo not given) | 0.59 °C | 0.46 °C | -0.23 °C | 0 °C | -0.11 °C | 0.35 °C
Nc1ncnc2c1c(COc1cccc(Cl)c1)nn2C1CCOCC1 | 1.95 °C | 0.26 °C | 3.79 °C | 0.11 °C | 0.21 °C | -4.79 °C
CC[C@@H]1C(=O)N(C)c2cnc(Nc3ccc(C(=O)NC4CCN(C)CC4)cc3OC)nc2N1C1CCCC1 | 1.51 °C | 0.58 °C |  | 0.02 °C | 0.15 °C | -0.18 °C
CC(C)c1nc2c(c3c1[C@H](c1ccc(C(F)(F)F)cc1)OC31CCOCC1)[C@H](O)CC(C)(C)C2 | -0.1 °C | -0.68 °C | -0.53 °C | -1.62 °C | -0.14 °C | -0.26 °C
Cn1cc(NC(=O)c2ccc3nc4n(c3c2)CCCNC4=O)nc1C(=O)NC1CCCC1 | 1.61 °C | 0.41 °C | 0.38 °C | -0.59 °C | 0.46 °C | 0.5 °C
COc1ccc(COc2ccc(Cc3cnc(N)nc3N)cc2OC)cc1 | -0.19 °C |  | -0.66 °C | -0.98 °C | 0.25 °C | -0.26 °C
Cc1ccc2c(NS(=O)(=O)c3ccccc3Cl)cccc2c1Oc1ncccc1-c1ccnc(N[C@H]2CCCNC2)n1 | 1.79 °C | 0.86 °C | 0.45 °C | -0.76 °C | -1.3 °C | 1.28 °C
